From PubChem BioAssay (NCATS) come the findings set out here.

The nature of test [1]: AP1 Signaling Pathway (AID 357; active = well fitted curve in either direction with a large enough effect, not every such curve was filed as active;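 also: ME-180 reporter cells stimulated with EGF at its EC50 level; % is scaled to controls: 0 for no effect and ±100 for the full control effect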). A digest of the protocol: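 Read-out was the 460nm/530nm emission ratio (excitation 405nm) after CCF4 loading for 2.5 hours at room temperature. Cells carried an AP-1-driven beta-lactamase reporter, were stimulated with EC50 EGF plus compound for 5 hours, and AC50 values came from titrations.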
Test [2] deals with Cytochrome P450 1A2 (Homo sapiens) (UniProt P05177). The test can be described thus: p450-cyp1a2 (AID 410; calls by dose curve; also: potency is read from the fitted curve at half-maximal effect;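 as to activity change, negative = inhibition: -100% = full effect of reference inhibitor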). A digest of the protocol:
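20nM CYP1A2, 100uM Luciferin-ME (=Km), 100mM KPO4; cpd 10 min RT; +NADPH regen, 60 min RT; stop/detect 20 min; luminescence. Normalized to furafylline 57 uM = full inhibition.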

The nature of test [3]: NFAT Signaling Pathway (AID 444; active = well fitted curve in either direction with a large enough effect, not every such curve was filed as active;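 also: carbachol stimulus at about its EC50 of 1 µM final; % is scaled to controls: 0 for no effect and ±100 for the full control effect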). The settings on record: Jurkat NFAT-bla M1, carbachol, beta-lactamase ratio, 5 h; at 17.2 µM (top of the series) unless noted. A digest of the protocol: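 Read-out: CCF4 FRET ratio (460 nm/530 nm) after 1 h RT dye loading, used for %activity and AC50 from titration series. Cells: Jurkat NFAT-β-lactamase/M1 line, treated with compound plus 1 uM carbachol for 5 h, 37 °C.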

The nature of test [4]: Stat Signaling Pathway (AID 446; active = well fitted curve in either direction with a large enough effect, not every such curve was filed as active;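 also: ME-180 cervical cancer cells given 40 pM IL-6 alongside compound; SIE-controlled beta-lactamase reporter measured as 460/530 nm FRET emission ratio; % is scaled to controls: 0 for no effect and ±100 for the full control effect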). A digest of the protocol: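 Overnight-plated ME-180 cells bearing a STAT Inducible Element beta-lactamase reporter; 5 h co-exposure to compound and 40 pM IL-6; values normalized to 300 pM IL-6 and 125 nM JAK inhibitor controls.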
The target in test [5] is Glucocorticoid receptor (Homo sapiens) (UniProt P04150). The test can be described thus: GR-GFP Redistribution (AID 450;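 active = compounds whose dose series gives a full or clear partial fitted curve of increased nuclear translocation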; also: potency is read from the fitted curve at half-maximal effect). Conditions: U2OS GR-GFP nuclear translocation, laser cytometry, 2 h.
Test [6] shares this target. The test can be described thus: GR-EFC Redistribution (AID 451; calls by dose curve; also: potency is read from the fitted curve at half-maximal effect). Conditions: CHO-K1 GR-EFC translocation, beta-gal luminescence, 2 h. A digest of the protocol:
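Translocation of GR-ED fusion to nuclear EA restores b-gal, read by luminescence after 1 h room-temperature detection. Engineered CHO-K1 biosensor cells, 1,000/well, exposed 2 h at 37 C to titrations up to 46 uM final.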

The target of test [7] is Mitogen-activated protein kinase 10 (Mus musculus) (UniProt Q61831). The test can be described thus: JNK3 AlphaScreen Assay (AID 530; active = well fitted curve in either direction with a large enough effect, not every such curve was filed as active;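 also: kinase came from lysate of stimulated human HepG2 cells; signal reports phosphorylation of biotinylated GST-cJun 1-79 at Ser73 with 10 µM ATP; % is scaled to controls: 0 for no effect and ±100 for the full control effect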). An outline of the steps:
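Kinase buffer: 20 mM Tris-HCl pH 7.6, 10 mM MgCl2, 1 mM DTT, 0.1 mM Na3VO4, 0.01% Tween-20; ATP 10 uM. Substrate biotin-GST-cJun(1-79), enzyme from activated HepG2 lysates. Detection by Ser73 phospho-antibody AlphaScreen.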
On the technique in general: In Alpha technology, singlet oxygen from a donor bead excites a nearby acceptor bead.

The target of test [8] is 3',5'-cyclic-AMP phosphodiesterase 4B (Homo sapiens) (UniProt Q07343). The test can be described thus: qHTS Assay for Inhibitors of PDE-IV (AID 607; active = well fitted activation curve with a large enough effect in the main read-out, with a control signal flat, not every such curve was filed as active; also: % of control where 0% means no effect). An outline of the steps:
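Live HEK293 cells with a modified cyclic nucleotide-gated (CNG) channel report intracellular cAMP via membrane-potential dye fluorescence (ex 535/em 590 nm). Endogenous PDE-IV was targeted. Compounds were tested at up to 22.9 uM final; RO 20-1724 100 uM served as control.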

Test [9] in a line: qHTS Assay for Lipid Storage Modulators (AID 1519; calls by dose curve). The settings on record: Drosophila S3 cells, BODIPY lipid droplet/cell ratio, laser cytometry, cells loaded with oleic acid; for activity change, negative = inhibition: at 25.7 µM (top of the series). A digest of the protocol:
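Cells seeded at 5,000 per well were treated with compounds over a concentration series and loaded with oleic acid (400 uM, as added). Lipid droplet fluorescence (488 nm excitation, 500-530 nm channel) was read by laser-scanning cytometry and normalized to 20 uM Triacsin C.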
(In general: qHTS replaces the single test concentration by a dilution series.)

Test [10] has as its target Ubiquitin carboxyl-terminal hydrolase 1 (Homo sapiens) (UniProt O94782). The test can be described thus: Inhibitors of USP1/UAF1: Pilot qHTS (AID 504865).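 Also: rhodamine fluorescence freed from ubiquitin-rhodamine substrate followed over time; top concentration of the series differs between compounds; % is scaled to controls: 0 for no effect and ±100 for the full control effect; nearly all actives have a fitted effect of over 35% in size.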 A digest of the protocol:
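1nM USP1/UAF1 + cpd, 15 min RT; start w/ Ub-Rho 150nM final; kinetic FL 480/540 nm, 6 reads q60 s. Buffer 50mM HEPES pH 7.8, 0.5mM EDTA, 1mM TCEP, 0.01% Tween-20, 0.1 mg/ml BSA.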

Test [11] can be described thus: S16 Schwann cell viability assay (CellTiter-Glo assay) (AID 624031).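 Also: native untransfected S16 rat Schwann cells; cellular ATP luminescence as a viability measure; plate controls were DMSO-treated cells for no effect and cell-free wells for full effect; nearly all actives have a fitted effect of over 70% in size.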 A digest of the protocol: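 Parental S16 cells, 24 h compound, 37 °C. ATP-luminescence viability; DMSO = 0% activity, empty wells as reference; curves classified by fit quality and efficacy.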
For orientation: In ATP-based viability assays light output follows the ATP content of the culture.

A short description of test [12]: S16 Schwann cell PMP22 intronic element firefly luciferase assay (AID 624032).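 Also: plate controls were DMSO for no effect and PTC124 positive control mean for full effect; nearly all actives have a fitted effect of over 30% in size.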 A digest of the protocol: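 Luciferase reporter of PMP22 intronic-element expression in stably transfected S16 rat Schwann cells, read by ONE-Glo luminescence after 24 h compound exposure at 37 C. Activity scaled between DMSO (0%) and positive-control PTC124; concentration-effect curves quality-classified.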

Test [13] is described as follows: qHTS profiling for inhibitors of Plasmodium falciparum proliferation (AID 504749).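 Also: 0% = DMSO vehicle and full inhibition = artemisinin control; nearly all actives have a fitted effect of over 60% in size.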 Conditions: P. falciparum in erythrocytes, SYBR Green DNA, 72 h, at 12.8 µM (top of the series). A digest of the protocol:
(§1)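 In a 72 h erythrocytic culture (37 C, humidified, 5% CO2) at 2.5% hematocrit and 0.3% starting parasitemia, compounds were tested; SYBR Green I in detergent lysis buffer stained parasite DNA overnight.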

Test [14] has as its system 3D7. The description is as above. The settings on record: P. falciparum in erythrocytes, SYBR Green DNA, 72 h; series mostly up to 12.8 µM. A digest of the protocol: as §1
In test [15] the test system is AS120. The description is as above. Conditions: P. falciparum in erythrocytes, SYBR Green DNA, 72 h; series mostly up to 12.8 µM. A digest of the protocol:
as §1

For test [16], the system named is ATS189. Described as above. Conditions: P. falciparum in erythrocytes, SYBR Green DNA, 72 h; series mostly up to 12.8 µM. An outline of the steps:
as §1

The test system of test [17] is CP217. The description is as above. The settings on record: P. falciparum in erythrocytes, SYBR Green DNA, 72 h; series mostly up to 12.8 µM. An outline of the steps: as §1
The subject of test [18] is CP250. The test is described as above. Conditions: P. falciparum in erythrocytes, SYBR Green DNA, 72 h; series mostly up to 12.8 µM. A digest of the protocol: as §1
Test [19] relates to SC27B. The test is described as above. The settings on record: P. falciparum in erythrocytes, SYBR Green DNA, 72 h; series mostly up to 12.8 µM. An outline of the steps: as §1
The subject of test [20] is CP247. The test is described as above. Conditions: P. falciparum in erythrocytes, SYBR Green DNA, 72 h; series mostly up to 12.8 µM. A digest of the protocol:
as §1

[21] abbreviates: measured here: cell count channel max response.
[22] abbreviates: measured here: lipid channel max response.

Inconclusive results are not listed. Active and inactive are the calls of the source. Unless noted, calls follow the shape of the dose curve; as a rule, active = well fitted curve in the direction sought with a large enough effect; inconclusive = small, poorly fitted or top-dose-only effect, or another doubt; inactive = no such curve, though single readings can be large; an effect the other way counts as inactive or inconclusive.

Sequence of Glucocorticoid receptor (Homo sapiens) (P04150 whole entry, looked up): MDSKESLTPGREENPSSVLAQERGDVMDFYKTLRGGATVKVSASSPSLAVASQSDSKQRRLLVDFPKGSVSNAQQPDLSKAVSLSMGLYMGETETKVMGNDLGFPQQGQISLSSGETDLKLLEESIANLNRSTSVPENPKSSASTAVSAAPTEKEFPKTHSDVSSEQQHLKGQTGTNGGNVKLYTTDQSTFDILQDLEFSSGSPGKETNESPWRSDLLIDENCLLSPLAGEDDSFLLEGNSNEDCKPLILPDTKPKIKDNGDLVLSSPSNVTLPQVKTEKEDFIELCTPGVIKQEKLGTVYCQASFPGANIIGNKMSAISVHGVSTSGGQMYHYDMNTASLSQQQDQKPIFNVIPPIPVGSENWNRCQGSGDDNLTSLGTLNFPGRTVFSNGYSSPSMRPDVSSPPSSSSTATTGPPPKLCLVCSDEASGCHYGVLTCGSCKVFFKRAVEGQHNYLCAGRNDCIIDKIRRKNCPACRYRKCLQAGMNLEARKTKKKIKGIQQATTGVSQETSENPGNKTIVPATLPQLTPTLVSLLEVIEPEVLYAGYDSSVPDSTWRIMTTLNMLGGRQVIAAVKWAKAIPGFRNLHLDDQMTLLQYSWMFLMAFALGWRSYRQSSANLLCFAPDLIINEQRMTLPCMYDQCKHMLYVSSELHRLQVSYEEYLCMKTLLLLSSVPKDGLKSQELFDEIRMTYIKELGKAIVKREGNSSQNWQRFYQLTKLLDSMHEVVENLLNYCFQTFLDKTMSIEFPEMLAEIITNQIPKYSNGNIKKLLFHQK
Sequence of Cytochrome P450 1A2 (Homo sapiens) (P05177 whole entry, looked up): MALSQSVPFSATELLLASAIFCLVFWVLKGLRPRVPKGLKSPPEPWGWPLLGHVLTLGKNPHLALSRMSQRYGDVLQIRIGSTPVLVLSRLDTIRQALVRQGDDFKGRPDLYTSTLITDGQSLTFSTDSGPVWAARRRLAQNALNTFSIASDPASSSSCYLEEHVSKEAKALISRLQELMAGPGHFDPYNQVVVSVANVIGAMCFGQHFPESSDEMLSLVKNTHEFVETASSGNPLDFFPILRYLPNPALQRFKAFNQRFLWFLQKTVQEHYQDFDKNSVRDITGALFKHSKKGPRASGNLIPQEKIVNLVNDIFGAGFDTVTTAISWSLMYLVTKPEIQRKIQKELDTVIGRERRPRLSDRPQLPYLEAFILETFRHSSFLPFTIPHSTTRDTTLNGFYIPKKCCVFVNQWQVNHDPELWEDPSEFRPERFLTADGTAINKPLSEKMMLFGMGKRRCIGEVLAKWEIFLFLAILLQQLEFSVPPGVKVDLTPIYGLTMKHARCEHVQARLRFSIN
Sequence of 3',5'-cyclic-AMP phosphodiesterase 4B (Homo sapiens) (Q07343 whole entry, looked up): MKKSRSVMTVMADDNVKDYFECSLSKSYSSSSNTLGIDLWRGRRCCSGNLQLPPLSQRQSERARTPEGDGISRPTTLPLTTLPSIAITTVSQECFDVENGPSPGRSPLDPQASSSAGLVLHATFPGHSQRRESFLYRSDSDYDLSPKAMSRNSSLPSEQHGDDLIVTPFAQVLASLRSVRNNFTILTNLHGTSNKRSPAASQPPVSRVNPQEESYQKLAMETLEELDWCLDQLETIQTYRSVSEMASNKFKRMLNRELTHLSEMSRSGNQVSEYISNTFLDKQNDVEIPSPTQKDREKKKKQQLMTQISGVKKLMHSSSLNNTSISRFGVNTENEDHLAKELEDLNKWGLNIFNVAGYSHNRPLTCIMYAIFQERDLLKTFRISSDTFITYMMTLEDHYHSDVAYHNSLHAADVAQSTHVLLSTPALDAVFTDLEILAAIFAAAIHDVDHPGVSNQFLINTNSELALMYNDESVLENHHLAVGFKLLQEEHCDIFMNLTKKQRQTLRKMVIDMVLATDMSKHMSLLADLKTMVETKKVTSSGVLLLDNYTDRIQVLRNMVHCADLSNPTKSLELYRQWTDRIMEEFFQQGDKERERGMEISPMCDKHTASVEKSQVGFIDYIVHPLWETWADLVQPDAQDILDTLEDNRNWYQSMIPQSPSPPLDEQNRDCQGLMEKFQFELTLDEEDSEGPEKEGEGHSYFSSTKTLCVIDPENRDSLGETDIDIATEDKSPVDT
Sequence of Ubiquitin carboxyl-terminal hydrolase 1 (Homo sapiens) (O94782 whole entry, looked up): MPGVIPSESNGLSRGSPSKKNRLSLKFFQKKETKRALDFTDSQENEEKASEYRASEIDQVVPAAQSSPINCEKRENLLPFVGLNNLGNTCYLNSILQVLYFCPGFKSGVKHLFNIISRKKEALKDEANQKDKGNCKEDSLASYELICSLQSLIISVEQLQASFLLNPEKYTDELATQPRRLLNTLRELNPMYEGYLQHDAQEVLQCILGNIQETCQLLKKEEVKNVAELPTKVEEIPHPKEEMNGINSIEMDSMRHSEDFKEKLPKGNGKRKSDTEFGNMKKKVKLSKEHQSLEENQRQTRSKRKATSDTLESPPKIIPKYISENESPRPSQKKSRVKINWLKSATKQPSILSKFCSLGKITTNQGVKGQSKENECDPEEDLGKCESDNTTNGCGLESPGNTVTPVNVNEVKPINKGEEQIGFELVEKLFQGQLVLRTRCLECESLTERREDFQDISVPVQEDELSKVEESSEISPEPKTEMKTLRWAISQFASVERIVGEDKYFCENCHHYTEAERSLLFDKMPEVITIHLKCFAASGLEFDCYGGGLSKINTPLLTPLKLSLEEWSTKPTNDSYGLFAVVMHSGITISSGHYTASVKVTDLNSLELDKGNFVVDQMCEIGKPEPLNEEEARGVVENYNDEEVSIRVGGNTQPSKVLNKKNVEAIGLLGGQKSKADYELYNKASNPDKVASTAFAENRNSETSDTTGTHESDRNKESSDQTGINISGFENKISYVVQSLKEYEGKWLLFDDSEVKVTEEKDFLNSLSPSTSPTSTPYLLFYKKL

Take `O=C(/C=C\c1ccc(O)c(O)c1)O[C@@H]1C[C@](O)(C(=O)O)C[C@@H](O)[C@@H]1O`: the outcome in test [1], in test [4] and in test [8] was inactive. In addition, the Potency entry in test [2], in [7] and in test [10] was “inactive” throughout. For the same compound, the activity change, negative = inhibition in test [3] was -0.271% (inactive); in [9], 2.29% (inactive). For the same compound, the Potency in test [5] and in test [6] was > 20.6 µM (inactive) throughout. In addition, the max response in test [9] (setting [21]) was 1.17%; in test [9] (setting [22]), 3.23%.

With `CC(=O)[C@@]1(O)CC[C@H]2[C@H]3C[C@@H](C)C4=CC(=O)C=C[C@]4(C)[C@@]3(F)[C@@H](O)C[C@]21C`, the compound was called inactive in [1], in test [4], in [8] and in test [11]. The Potency entry in test [2], in test [7], in test [10], in test [12], in test [14] and in [15] was “inactive” in each case. Moreover, the Potency result in [16], in test [17], in test [18] and in [19] was “inactive” each time. For the same compound, the values for the activity change, negative = inhibition in [3] and in test [9] were 5.97% (inactive) and -6.74% (inactive), respectively. For the same compound, the Potency is 0.00155 µM (active) in test [5] and 0.00821 µM (active) in test [6]. Also, the max response was -14.1% in test [9] (setting [21]) and -19.8% in test [9] (setting [22]). The activity, negative = inhibition was -2.85% (inactive) in [13] (parasite line A) and -0.507% (inactive) in test [13] (parasite line B).

For `NC(=O)N/N=C\c1ccc([N+](=O)[O-])o1`, the compound was classed as inactive in test [1], in test [4] and in test [8]. Moreover, the Potency in test [2] was 12.6 µM (active); in test [6], > 20.6 µM (inactive). Moreover, the figures for the activity change, negative = inhibition in test [3] and in test [9] were -5.34% (inactive) and 0.117% (inactive), respectively. For the same compound, the Potency result in test [7] and in test [10] was “inactive” each time. Also, the max response was -2.81% in test [9] (setting [21]) and -1.91% in test [9] (setting [22]).

As for `CN(C)CCn1nnnc1SCC1=C(C(=O)O)N2C(=O)[C@@H](NC(=O)Cc3csc(N)n3)[C@@H]2SC1`, the outcome in [1], in [4], in test [8] and in test [11] was inactive. Moreover, the Potency result in test [2], in [7], in test [10], in test [12], in test [14] and in test [15] was “inactive” each time. In addition, the Potency result in test [17], in test [20], in [18] and in [19] was “inactive” throughout. Further, the figures for the activity change, negative = inhibition in test [3] and in test [9] were -2.63% (inactive) and -0.351% (inactive), respectively. Moreover, the Potency in test [5] is > 20.6 µM (inactive). Also, the max response in test [9] (setting [21]) was -8.06%; in test [9] (setting [22]), -8.86%. The activity, negative = inhibition was 0.61% (inactive) in [13] (parasite line A) and 1.06% (inactive) in [13] (parasite line B).

On to `CN[C@@H]1[C@H](O[C@H]2[C@@H](O[C@@H]3[C@@H](O)[C@@H](O)[C@@H](N=C(N)N)[C@@H](O)[C@@H]3N=C(N)N)O[C@@H](C)[C@]2(O)CO)O[C@H](CO)[C@@H](O)[C@@H]1O`, for which the call in [1], in test [4] and in test [8] was inactive. Further, the Potency entry in [2], in test [7] and in [10] was “inactive” throughout. In addition, the activity change, negative = inhibition in test [3] was 1.68% (inactive); in [9], -1.28% (inactive). Also, the Potency in [6] is > 20.6 µM (inactive). Also, the max response in [9] (setting [21]) is -9.77%; in [9] (setting [22]), -12.5%.

As for `COc1cc2c(cc1OC)-c1cc3ccc(OC)c(OC)c3c[n+]1CC2`, the compound was called inactive in test [1], in test [4] and in test [8]. Further, the Potency result in [2], in test [7] and in test [10] was “inactive” in each case. Besides, the activity change, negative = inhibition is -18.1% (inactive) in [3] and 1.8% (inactive) in [9]. The Potency in test [5] and in test [6] was > 20.6 µM (inactive) each time. Further, the max response is -8.72% in test [9] (setting [21]) and -7.96% in test [9] (setting [22]).

On to `C[C@H]1[C@@H](O)[C@@H](C)\C=C/C=C\C=C/C=C\C=C/C=C\C=C/[C@@H](O[C@H]2O[C@@H](C)[C@@H](O)[C@@H](N)[C@@H]2O)C[C@@H]2O[C@](O)(C[C@@H](O)C[C@@H](O)[C@@H](O)CC[C@@H](O)C[C@@H](O)CC(=O)O[C@H]1C)C[C@@H](O)[C@H]2C(=O)O` (stereo in doubt), for which the result in test [1], in [4] and in [8] was inactive. Moreover, the Potency result in test [2], in [7] and in test [10] was “inactive” throughout. Also, the activity change, negative = inhibition in test [3] was -11.5% (inactive); in [9], 3.52% (inactive). Also, the Potency in [6] was > 20.6 µM (inactive). In addition, the max response was 0.724% in [9] (setting [21]) and 3.85% in test [9] (setting [22]).
